The target in assay [1] is Thyrotropin receptor (Homo sapiens) (UniProt P16473). Nature of the assay: qHTS assay to identify small molecule antagonists of the thyroid stimulating hormone receptor (TSHR) signaling pathway (AID 1259385; calls by dose curve; further: nearly all actives have a fitted effect of over 20% in size). An outline of the steps: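 TSHR-HEK293 cells were plated and held 18 h at 37C/5% CO2, then given compound plus Ro20-1724 and stimulated with TSH at 1.5 ng/mL final. After 30 min at room temperature, cAMP was detected with cAMP-d2/anti-cAMP-cryptate (1 h) by fluorescence.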
Background: In qHTS, concentration-response curves come from the screen itself.

Assay [2] in a line: qHTS assay to identify small molecule agonists of the estrogen receptor alpha (ER-alpha) signaling pathway in the presence of an antagonist - cell viability counter screen (AID 1259386).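 Further: cells exposed to compounds for 22 h at 37 °C before the viability read; nearly all actives have a fitted effect of over 30% in size.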 Further: potency means the concentration at half of the fitted maximal effect. An outline of the steps:
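Read-out: CellTiter-Fluor fluorescence after 1hr reagent incubation, measured in the same wells as the luciferase readout. VM7Luc4E2 cells were exposed to 15 compound concentrations with 10.0nM ICI-182,780 for 22hr at 37C.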

Assay [3] addresses Progesterone receptor (Homo sapiens) (UniProt P06401). Nature of the assay: qHTS assay to identify small molecule agonists of the progesterone receptor (PR) signaling pathway (AID 1346784; calls by dose curve; further: nearly all actives have a fitted effect of over 30% in size; further: potency means the concentration at half of the fitted maximal effect). An outline of the steps:
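Agonist mode, quantitative HTS format in a HEK 293T line expressing a UAS-controlled beta-lactamase reporter; 16 hr compound exposure at 37C in 2% charcoal-stripped FBS, then LiveBLAzer B/G FRET fluorescence.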

For assay [4] the target is unchanged. Briefly: qHTS assay to identify small molecule antagonists of the progesterone receptor (PR) signaling pathway (AID 1346795; active means well fitted inhibition curve with a large enough effect in the signal ratio in the repeat runs, not every such curve was filed as active; the % refers to the signal ratio). Summed up:
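HEK293T PR-UAS-bla reporter cells in charcoal-stripped serum (2%) received compound after a 6 hr settling period, followed by R5020 agonist at 1 nM final; 16 hr incubation preceded the FRET substrate step and fluorescence measurement.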

The nature of assay [5]: qHTS assay to identify small molecule antagonists of the progesterone receptor (PR) signaling pathway - cell viability counter screen (AID 1346798). Further: series mostly up to about 92 µM; nearly all actives have a fitted effect of over 50% in size. Summed up: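 Same-well multiplex: after 16 hr at 37C with compound and R5020 stimulation, HEK293T cells carrying a UAS-bla reporter received LiveBLAzer substrate (2 hr RT), then CellTiter-Glo (30 min RT) for luminescent viability.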

The nature of assay [6]: qHTS assay to identify small molecule antagonists of the TGF-beta/Smad signaling pathway - cell viability counter screen (AID 1346824). Further: nearly all actives have a fitted effect of over 50% in size. Summed up:
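SBE-bla HEK 293T cells were plated overnight at 37 C, then given compounds in DMSO plus TGF-beta1 (added as 0.25 ng/mL solution) for 5 hr. After the bla read, CellTiter-Glo was added to the same wells and luminescence read after 30 min at room temperature.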

Assay [7] can be described thus: qHTS assay to identify small molecule agonists of the TGF-beta/Smad signaling pathway - cell viability counter screen (AID 1346829). Further: top concentration of the series differs between compounds; nearly all actives have a fitted effect of over 45% in size. Summed up:
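CellTiter-Glo luminescence readout; SBE-bla HEK 293T cells, overnight plating, compound 5 hr at 37 C/5% CO2, then bla substrate 2 hr RT, then CellTiter-Glo 30 min RT.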

Assay [8] is described as follows: qHTS assay to identify small molecule agonists of the TGF-beta/Smad signaling pathway (AID 1346859; active means well fitted activation curve with a large enough effect in the signal ratio in the repeat runs, not every such curve was filed as active; the % refers to the signal ratio; further: series mostly up to about 77 µM). An outline of the steps:
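Smad-responsive beta-lactamase reporter cells (HEK 293T) received compounds from DMSO stocks after overnight attachment, were incubated 5 hr, then treated 2 hr with FRET substrate before dual-emission fluorescence measurement (405 nm excitation).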

Assay [9] deals with Thyrotropin-releasing hormone receptor (Homo sapiens) (UniProt P34981). Briefly: qHTS assay to identify small molecule antagonists of the thyrotropin-releasing hormone receptor (TRHR) signaling pathway (AID 1346877; active means well fitted inhibition curve with a large enough effect in the repeat runs, not every such curve was filed as active; further: series mostly up to about 51 µM). An outline of the steps:
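HEK293/TRHR cells, 18 h, 37 °C; Ca2+ dye 2 h; cpd 5 min RT; TRH 1 nM final; fluorescence read 3 min, 1 s intervals; 15 concs, triplicate.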

The target is the same in assay [10]. Briefly: qHTS assay to identify small molecule agonists of the thyrotropin-releasing hormone receptor (TRHR) signaling pathway (AID 1346891; calls by dose curve;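 further: HEK293 cells expressing TRHR with calcium dye readout; series mostly up to about 58 µM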). Summed up:
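Agonist-mode calcium mobilisation screen: TRHR-transfected HEK293 cells cultured overnight (18 h), dye-loaded for 2 h at 37 °C, exposed to compounds, and monitored by fluorescence for 3 min.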

Assay [11] is described as follows: Human pregnane X receptor (PXR) small molecule agonists, qHTS cell viability counter screen (AID 1346977). Further: nearly all actives have a fitted effect of over 50% in size. Further: potency means the concentration at half of the fitted maximal effect. An outline of the steps: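 Measures live-cell protease fluorescence (CellTiter-Fluor) in PXR-Luc HepG2 cells treated 24hr with compounds at 37C. Cells had 5hr to attach before pin transfer of DMSO solutions.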
Assay [12] is described as follows: Caspase-3/7 induction in HepG2 cells by small molecules, qHTS assay (AID 1346978). Further: nearly all actives have a fitted effect of over 15% in size. Summed up: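 Wild-type HepG2 cells (2,000/well) were settled 5 h at 37 C, 5% CO2, then exposed to compounds in DMSO for 17 h. Caspase-3/7 activity was read by luminescence 30 min after adding Caspase-Glo 3/7 reagent at room temperature.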
Assay [13] can be described thus: Caspase-3/7 induction in CHO-K1 cells by small molecules, qHTS cell viability counter screen (AID 1346979). Further: nearly all actives have a fitted effect of over 35% in size. Further: potency means the concentration at half of the fitted maximal effect. Summed up:
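In the same wells as the caspase read, viability of compound-treated wild-type CHO-K1 cells was assessed using CellTiter-Fluor, added after 16hr at 37C and measured by fluorescence following 1hr further incubation.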

Assay [14] is described as follows: Caspase-3/7 induction in CHO-K1 cells by small molecules, qHTS assay (AID 1346980). Further: nearly all actives have a fitted effect of over 15% in size. An outline of the steps: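 Wild-type cells were seeded at 1,500 per well and settled 5 hr at 37 C, 5% CO2, then exposed to DMSO-dissolved compounds for 17 hr. Caspase-Glo 3/7 reagent was added, and luminescence was read after 30min at room temperature.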
Assay [15] in a line: Caspase-3/7 induction in HepG2 cells by small molecules, qHTS cell viability counter screen (AID 1346981). Further: nearly all actives have a fitted effect of over 30% in size. Further: potency means the concentration at half of the fitted maximal effect. An outline of the steps: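 Fluorescence read-out of live-cell protease activity (CellTiter-Fluor) after 1 hr with reagent. This was measured in the same wells as the caspase-3/7 luminescence, on HepG2 cells exposed to DMSO-dissolved compounds for 16 hr at 37 C.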
Assay [16] concerns the target Nuclear receptor subfamily 1 group I member 2 (Homo sapiens) (UniProt O75469). Nature of the assay: Human pregnane X receptor (PXR) small molecule agonists, qHTS assay (AID 1346982). Further: nearly all actives have a fitted effect of over 35% in size. An outline of the steps:
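HepG2 PXR-Luc reporter line, 5% charcoal-stripped FBS; 5 hr pre-incubation, compound (DMSO) 24 hr at 37 C/5% CO2; ONE-Glo 30 min RT; luminescence read-out.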

The target of assay [17] is Nuclear receptor subfamily 1 group I member 2 (Rattus norvegicus) (UniProt Q9R1A7). Briefly: Rat pregnane X receptor (rPXR) activation by small molecules, qHTS assay (AID 1346983). Further: nearly all actives have a fitted effect of over 20% in size. Particulars: rPXR luciferase reporter cells, One-Glo luminescence, 24 h; max activation: stronger effect = higher value. An outline of the steps: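 Cell-based rPXR luciferase reporter assay, 2,000 cells per well, rested 5hr at 37 C before compound addition in DMSO, then 24 hr at 37 C. One-Glo reagent was added and luminescence read after 30 min at room temperature.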

Assay [18] deals with Nuclear receptor subfamily 1 group I member 2 (Homo sapiens) (UniProt O75469). Nature of the assay: Human pregnane X receptor (PXR) activation by small molecules, qHTS assay (AID 1346985). Further: nearly all actives have a fitted effect of over 40% in size. Summed up:
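DPX-2 cells (HepG2 co-transfected with a PXR response element and a CYP3A4-promoter luciferase construct) were seeded at 2,000 per well, rested 5 hr at 37C, then exposed to DMSO-dissolved compounds for 24 hr. Activation was read as luciferase luminescence.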

Assay [19] in a line: qHTS assay to identify small molecule agonists of the progesterone receptor (PR) signaling pathway - cell viability counter screen (AID 1346799; calls by dose curve; further: nearly all actives have a fitted effect of over 45% in size). Summed up:
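Counter screen for cytotoxicity: compound-treated PR-UAS-bla HEK293T cells (16 hr, 37C, 5% CO2) were assayed with CellTiter-Glo, luminescence measured after 30 min at room temperature.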

For assay [20], the target named is Nuclear receptor subfamily 1 group I member 2 (Homo sapiens) (UniProt O75469). Nature of the assay: CYP3A4 induction through human pregnane X receptor (PXR) by small molecules, qHTS assay (AID 1346984). Further: nearly all actives have a fitted effect of over 40% in size. Summed up: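 HepG2-derived DPX-2 line carrying PXR plus a CYP3A4-promoter luciferase reporter; cells plated 5 hr, compound-exposed 24 hr at 37C. CYP3A4 activity probed with 3uM (final) Luciferin-IPA for 3hr, then luciferase read after One-Glo.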

A number with no mark means an inactive call. Results filed as inconclusive are left out. Activity calls are given as the source filed them. Unless noted, the call rests on the fitted dose curve; in most records, active means well fitted curve in the direction sought with a large enough effect in the repeat runs; inconclusive means weak or mixed curves; inactive means no such curve, though single readings can be large; an effect the other way counts as inactive or inconclusive.
On the % scale 0 is the no-effect control and ±100 the full control effect.

Sequence of Thyrotropin-releasing hormone receptor (Homo sapiens) (P34981 whole entry, looked up): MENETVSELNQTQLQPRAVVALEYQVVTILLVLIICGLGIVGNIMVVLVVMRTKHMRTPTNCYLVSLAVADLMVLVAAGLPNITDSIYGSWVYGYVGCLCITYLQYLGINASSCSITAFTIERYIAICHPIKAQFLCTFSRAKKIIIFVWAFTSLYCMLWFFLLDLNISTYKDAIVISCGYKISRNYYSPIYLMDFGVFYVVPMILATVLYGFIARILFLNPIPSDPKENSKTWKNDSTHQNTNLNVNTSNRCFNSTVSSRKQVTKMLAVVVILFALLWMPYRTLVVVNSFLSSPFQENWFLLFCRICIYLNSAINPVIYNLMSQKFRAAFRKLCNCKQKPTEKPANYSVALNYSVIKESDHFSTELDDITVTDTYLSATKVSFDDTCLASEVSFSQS
Sequence of Progesterone receptor (Homo sapiens) (P06401 whole entry, looked up): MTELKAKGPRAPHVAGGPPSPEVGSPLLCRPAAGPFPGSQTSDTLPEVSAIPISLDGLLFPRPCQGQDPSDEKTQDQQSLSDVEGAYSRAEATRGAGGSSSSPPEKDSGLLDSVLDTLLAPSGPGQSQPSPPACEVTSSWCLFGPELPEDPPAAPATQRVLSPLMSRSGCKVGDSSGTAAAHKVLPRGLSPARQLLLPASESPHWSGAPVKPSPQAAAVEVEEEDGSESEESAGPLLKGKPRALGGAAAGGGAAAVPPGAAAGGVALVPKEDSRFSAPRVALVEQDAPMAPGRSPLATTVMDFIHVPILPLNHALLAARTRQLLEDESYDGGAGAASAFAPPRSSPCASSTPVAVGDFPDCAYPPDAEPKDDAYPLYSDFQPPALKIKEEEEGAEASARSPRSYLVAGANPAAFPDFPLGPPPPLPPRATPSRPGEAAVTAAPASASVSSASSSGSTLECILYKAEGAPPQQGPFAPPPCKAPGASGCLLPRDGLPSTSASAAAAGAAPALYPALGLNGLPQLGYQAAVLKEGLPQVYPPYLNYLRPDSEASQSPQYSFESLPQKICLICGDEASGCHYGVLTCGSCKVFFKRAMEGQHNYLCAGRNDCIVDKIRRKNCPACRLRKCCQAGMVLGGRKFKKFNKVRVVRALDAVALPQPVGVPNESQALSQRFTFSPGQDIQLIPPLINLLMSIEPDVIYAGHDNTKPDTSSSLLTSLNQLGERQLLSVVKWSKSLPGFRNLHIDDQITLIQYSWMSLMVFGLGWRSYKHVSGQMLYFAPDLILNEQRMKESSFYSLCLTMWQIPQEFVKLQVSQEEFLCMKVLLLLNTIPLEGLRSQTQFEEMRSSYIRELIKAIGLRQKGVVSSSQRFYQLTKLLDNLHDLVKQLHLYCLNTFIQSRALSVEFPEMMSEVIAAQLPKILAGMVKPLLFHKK
Sequence of Nuclear receptor subfamily 1 group I member 2 (Rattus norvegicus) (Q9R1A7 whole entry, looked up): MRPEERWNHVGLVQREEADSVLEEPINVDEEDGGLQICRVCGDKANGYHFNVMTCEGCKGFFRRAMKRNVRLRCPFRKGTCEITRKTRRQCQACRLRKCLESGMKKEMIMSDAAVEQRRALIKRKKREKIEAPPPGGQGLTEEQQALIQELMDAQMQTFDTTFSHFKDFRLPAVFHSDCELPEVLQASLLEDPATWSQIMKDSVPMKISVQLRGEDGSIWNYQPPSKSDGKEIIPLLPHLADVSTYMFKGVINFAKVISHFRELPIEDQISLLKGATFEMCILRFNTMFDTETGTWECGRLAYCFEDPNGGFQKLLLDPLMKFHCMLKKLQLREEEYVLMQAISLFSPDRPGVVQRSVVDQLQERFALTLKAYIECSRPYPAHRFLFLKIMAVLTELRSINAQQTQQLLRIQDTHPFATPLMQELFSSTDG
Sequence of Nuclear receptor subfamily 1 group I member 2 (Homo sapiens) (O75469 whole entry, looked up): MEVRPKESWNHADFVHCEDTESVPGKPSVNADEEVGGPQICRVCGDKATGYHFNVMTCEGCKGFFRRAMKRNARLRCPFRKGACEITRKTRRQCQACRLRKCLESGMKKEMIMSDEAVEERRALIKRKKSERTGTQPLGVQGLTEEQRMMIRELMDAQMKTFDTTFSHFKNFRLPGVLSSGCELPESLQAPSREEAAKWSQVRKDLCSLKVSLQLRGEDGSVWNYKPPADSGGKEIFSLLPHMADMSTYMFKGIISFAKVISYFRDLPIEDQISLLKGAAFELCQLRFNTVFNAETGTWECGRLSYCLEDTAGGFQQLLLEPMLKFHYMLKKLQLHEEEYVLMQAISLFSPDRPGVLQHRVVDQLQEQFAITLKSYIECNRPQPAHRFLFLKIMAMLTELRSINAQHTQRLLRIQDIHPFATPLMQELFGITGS
Sequence of Thyrotropin receptor (Homo sapiens) (P16473 whole entry, looked up): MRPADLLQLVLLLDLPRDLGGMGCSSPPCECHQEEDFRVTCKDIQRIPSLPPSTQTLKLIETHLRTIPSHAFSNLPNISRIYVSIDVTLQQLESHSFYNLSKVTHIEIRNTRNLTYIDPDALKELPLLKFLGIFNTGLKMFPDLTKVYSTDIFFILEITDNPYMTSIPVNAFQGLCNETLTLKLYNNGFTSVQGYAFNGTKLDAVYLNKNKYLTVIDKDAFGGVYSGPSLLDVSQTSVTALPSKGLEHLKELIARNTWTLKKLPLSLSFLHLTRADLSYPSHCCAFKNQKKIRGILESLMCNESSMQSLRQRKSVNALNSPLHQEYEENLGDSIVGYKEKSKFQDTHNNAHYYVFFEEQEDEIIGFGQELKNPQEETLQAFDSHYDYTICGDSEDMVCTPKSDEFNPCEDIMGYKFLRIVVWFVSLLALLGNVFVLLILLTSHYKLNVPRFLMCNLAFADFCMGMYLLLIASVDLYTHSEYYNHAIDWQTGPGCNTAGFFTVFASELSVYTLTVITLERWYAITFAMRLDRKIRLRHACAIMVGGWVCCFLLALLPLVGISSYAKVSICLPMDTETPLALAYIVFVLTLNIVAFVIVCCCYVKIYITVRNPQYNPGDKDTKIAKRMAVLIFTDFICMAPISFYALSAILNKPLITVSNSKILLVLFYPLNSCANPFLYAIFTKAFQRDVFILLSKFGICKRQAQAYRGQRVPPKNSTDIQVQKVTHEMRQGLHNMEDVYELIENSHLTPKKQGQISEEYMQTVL

Regarding `Nc1cccc2c1CN(C1CCC(=O)NC1=O)C2=O` (stereo not drawn), the Potency entry in [1], in assay [2], in assay [3], in assay [4], in assay [5] and in assay [6] was “inactive” each time. The Potency entry in assay [7], in assay [8], in [10], in assay [11], in assay [12] and in assay [13] was “inactive” in each case. Further, the Potency result in assay [14], in [15], in [16] and in [18] was “inactive” in each case. In [9], the outcome was inactive. For the same compound, in assay [17], the max activation was -1%.

`Cc1ccccc1S`: the Potency result in assay [1], in [2], in [3], in assay [4], in assay [5] and in assay [19] was “inactive” throughout. For the same compound, the Potency entry in assay [7], in assay [8], in [10], in [11], in assay [12] and in assay [13] was “inactive” throughout. For the same compound, the Potency result in [14] and in [15] was “inactive” each time. Also, in [9], the compound was classed as inactive.

Turning to `CCC(C)(C)OC`, the Potency entry in [1], in assay [2], in assay [3], in assay [4], in assay [5] and in assay [6] was “inactive” in each case. In addition, the Potency entry in assay [7], in assay [8], in assay [10], in assay [11], in assay [12] and in [13] was “inactive” in each case. In addition, the Potency entry in assay [15] and in assay [16] was “inactive” throughout. Besides, the result in assay [9] was inactive.

Turning to `O=C(/C=C/c1ccc(O)c(O)c1)O[C@@H]1C[C@@](OC(=O)/C=C/c2ccc(O)c(O)c2)(C(=O)O)C[C@@H](O)[C@@H]1O`, the Potency entry in assay [1], in [2], in assay [3], in assay [4], in assay [5] and in assay [6] was “inactive” each time. Besides, the Potency result in assay [7], in assay [8], in assay [10], in assay [11], in assay [12] and in assay [13] was “inactive” throughout. The Potency result in [14], in assay [15], in assay [16], in assay [20] and in assay [18] was “inactive” each time. In assay [9], the compound was classed as inactive. The max activation in [17] was -5.53%.

With `CCCCC(CC)CN` (stereo not drawn), the Potency entry in assay [1], in [2], in assay [3], in assay [4], in assay [5] and in [6] was “inactive” in each case. The Potency result in assay [7], in assay [8], in assay [10], in assay [11], in assay [12] and in assay [13] was “inactive” each time. For the same compound, the Potency entry in assay [14] and in assay [15] was “inactive” throughout. Also, in assay [9], the result was inactive.

`COc1cc(C(=O)NCCCCCC(=O)O)cc(OC)c1OC`: the Potency entry in [1], in assay [2], in [3], in assay [4], in assay [5] and in [19] was “inactive” each time. Also, the Potency entry in assay [6], in assay [8], in assay [10], in assay [12], in assay [13] and in assay [14] was “inactive” each time. The Potency entry in assay [15], in assay [16], in assay [20] and in assay [18] was “inactive” in each case. The outcome in assay [9] was inactive. In addition, in assay [17], the max activation is -0.807%.

`O=C1c2ccccc2C(=O)c2c(O)c(O)cc(O)c21`: the Potency entry in assay [1], in assay [3], in assay [4], in assay [5], in assay [6] and in [7] was “inactive” throughout. Moreover, the Potency result in assay [8], in assay [10], in assay [12], in [14] and in assay [16] was “inactive” throughout. Further, the Potency is 30.6 µM (active) in assay [2], 54.5 µM (active) in assay [11], 48.6 µM (active) in assay [13] and 54.5 µM (active) in assay [15]. In assay [9], the call was inactive.

On to `O=C1CCCCCCCCCCOCCCCO1`, for which the Potency result in [1], in [2], in [3], in assay [4], in assay [5] and in assay [19] was “inactive” throughout. The Potency entry in assay [7], in assay [10], in [12], in assay [13], in [15] and in assay [16] was “inactive” in each case. Besides, the call in assay [9] was inactive.

Consider `CCOC(=O)c1ccc(I)cc1`, for which the Potency result in assay [1], in assay [2], in assay [4], in assay [5], in assay [6] and in assay [8] was “inactive” in each case. In addition, the Potency result in [10], in [12], in assay [13], in assay [14], in assay [15] and in assay [16] was “inactive” throughout. In addition, the Potency in assay [3] was 5.5 µM (active). In addition, the result in assay [9] was inactive.

The values are drawn from PubChem BioAssay (Tox21).
